Hit rate of the full screen: of about 10,000 compounds, about 320 (3.2%) were called active. Rule as the data show it: active = CPE inhibition mostly above about 9.1% (no sharp cut-off); inactive = mostly below about 7.2%. This excerpt belongs to a sample that is enriched for actives.

The nature of this experiment: Dengue virus cytopathic effect inhibitors, cell-based, CPE readout, HTS (AID 540333). Conditions: Dengue virus CPE inhibition in host cells, at 20 µM; active compounds read high.
Regarding `O=C(O)CCC(=O)Nc1ccccc1C(=O)NCc1ccccc1`, the CPE inhibition is 1.71% (inactive).

Regarding `COC(=O)N1[C@H](C)C=C[C@]1(Cc1ccccc1)C(=O)NCCCNc1ncc(C(F)(F)F)cc1Cl`, the CPE inhibition was 9.39% (active).

As for `CCOc1ccc2c(c1)c(N=NC(=N)N)c(O)n2C`, the CPE inhibition is 0.04% (inactive).

As for `CC(C)CN(C(=O)CSc1nn(-c2ccc(Cl)cc2)c(=S)s1)C1CCS(=O)(=O)C1` (stereo not drawn), the CPE inhibition is 2.1% (inactive).

As to `CCn1c(-c2c(Cl)c(C)nn2C)n[nH]c1=S`, the CPE inhibition result is “inactive”.

As for `COc1ccc(COc2ccccc2C(=O)NCc2ccccc2)cc1F`, the CPE inhibition was 1.67% (inactive).

As to `O=C1COc2cc(ccc2[N+](=O)[O-])Oc2ccc(cc2Cl)C(=O)CCCCO1`, the CPE inhibition result was “inactive”.

Consider `CCOC(=O)CN1C(=O)N[C@@H](c2ccccc2)[C@@H](C(=O)OC)[C@H]1C`, for which the CPE inhibition is 0.065% (inactive).

`COC(=O)c1c(NC(=O)C2C3CCC(O3)C2C(=O)O)sc2c1CCCCCC2` (stereo not drawn): the CPE inhibition is 0.645% (inactive).

On to `COc1ccc(-c2nn(-c3ccccc3)cc2/C=C(\C#N)S(=O)(=O)c2ccccc2)cc1OC`, for which the CPE inhibition was 0.055% (inactive).

On to `COc1ccc(OC)c(/C=C/C(=O)OCC(=O)Nc2cccc(Oc3ccccc3)c2)c1`, for which the CPE inhibition was 0.45% (inactive).

Turning to `O=C(C1=NN[C@@H]2C(=O)N(c3cccc(C(F)(F)F)c3)C(=O)[C@H]12)C(c1ccccc1)c1ccccc1`, the CPE inhibition was 0.31% (inactive).

Regarding `Cc1cc(-c2n[nH]c(=S)n2/N=C/c2ccccc2[N+](=O)[O-])n[nH]1`, the CPE inhibition is 0.73% (inactive).

In the case of `COC(=O)C1=NN(c2cccc(C)c2)C2C(=O)N(c3ccccc3OC)C(=O)C12` (stereo not drawn), the CPE inhibition is 0.91% (inactive).

As for `CCOP(=O)(OCC)C(NC(=O)Nc1ccccc1)C(N)=O` (stereo not drawn), the CPE inhibition is 1.93% (inactive).

Regarding `CC(=O)N1CCC2(CC1)CC(=O)c1cc(Cl)ccc1O2`, the CPE inhibition result is “inactive”.

Regarding `O=C(COC(=O)Cc1c[nH]c2ccccc12)Nc1cccc2ccccc12`, the CPE inhibition is 0.635% (inactive).

Turning to `CC(C)(C)c1nnc(N/N=C/c2ccccc2)n(N)c1=O`, the CPE inhibition is 2.69% (inactive).

On to `CC(C)c1ccc(S(=O)(=O)N2CCN(C(=S)NCc3ccco3)CC2)cc1`, for which the CPE inhibition was 13.8% (active).

With `CC(=O)Nc1cccc(Oc2ncnc3scc(-c4ccc(C(C)C)cc4)c23)c1`, the CPE inhibition is 15% (active).

Turning to `O=C(Oc1ccccc1N1C(=O)C2CC=CCC2C1=O)c1ccc(Br)cc1` (stereo not drawn), the CPE inhibition is 0.075% (inactive).

`O=c1c2ccccc2sc2ccc(Cl)cc12`: the CPE inhibition was 0.48% (inactive).

`Cc1nn(C)c(C(=O)NCc2ccc(Cl)cc2)c1Cl`: the CPE inhibition is 0.24% (inactive).

For the molecule `CC(C)Cc1nc(Nc2ccc(S(=O)(=O)N3CCCC3)cc2)c2nnn(Cc3ccccc3)c2n1`, the CPE inhibition was 19.9% (active).

As for `CN(c1cccc(NC(=O)CN(c2cccc(Cl)c2)S(=O)(=O)c2ccccc2)c1)S(C)(=O)=O`, the CPE inhibition was 3.62% (inactive).

With `CC(C)(C)OC(=O)N[C@H](C(=O)OC(C)(C)C)c1ccc2ccccc2c1`, the CPE inhibition is 0.425% (inactive).

As to `CCCCOC(=O)/C=C/c1ccc(OC(=O)OC)c(OC(=O)OC)c1`, the CPE inhibition entry was “inactive”.

Regarding `CSc1nc(N2CCOCC2)nc2ccc(C)cc12`, the CPE inhibition is 11.8% (active).

For the molecule `c1ccc(-c2c3ccccc3nc3[nH]c4ccccc4c23)cc1`, the CPE inhibition was 23.8% (active).

On to `CC(C)(C)[C@H]1C=C(C(=O)Nc2ccccc2)O[C@@H](OCCCCO)C1`, for which the CPE inhibition entry was “inactive”.

In the case of `N#C/C(=C\c1ccc(Sc2ccccc2)o1)c1nc2ccccc2[nH]1`, the CPE inhibition is 13% (active).

On to `N#Cc1ccsc1NC(=O)CN1CCN(c2ccccc2O)CC1`, for which the CPE inhibition entry is “inactive”.

As to `O=C(c1ccc(COc2ccc(Br)cc2)o1)N1N=C(C(F)F)CC1(O)C(F)F` (stereo not drawn), the CPE inhibition was 2.42% (inactive).

Regarding `COc1ccc(CCNC(=O)COc2ccc(S(=O)(=O)NC3CCCCC3)cc2Cl)cc1OC`, the CPE inhibition was 2.27% (inactive).

With `c1ccc(-c2csc3ncnc(NCC4COc5ccccc5O4)c23)cc1` (stereo not drawn), the CPE inhibition was 6.15% (inactive).

Take `Cc1cc(C)c2c(c1)cc(C)c1nnc(SCC(=O)Nc3ccccc3N3CCOCC3)n12`: the CPE inhibition result is “inactive”.

As to `CCOc1ccc(N=C2NC(=O)/C(=C/C(=O)OC)S2)cc1`, the CPE inhibition is 0.935% (inactive).

With `CC(=O)Oc1ccccc1C1=NN(C(=O)/C=C/c2ccccc2)C(c2ccccc2)C1` (stereo not drawn), the CPE inhibition is 8.09% (inactive).

`COc1cc2c(cc1OC)C(C)N(C(=O)c1ccc(Br)o1)CC2` (stereo not drawn): the CPE inhibition result is “inactive”.

On to `Cc1ccc(S(=O)(=O)c2c(C(=O)c3ccccc3)cnc3cc4c(cc23)OCCO4)cc1`, for which the CPE inhibition is 13.2% (active).

Consider `Cc1cc(C(=O)COc2ccc(C#N)cc2)c(C)n1-c1ccc2c(c1)OCO2`, for which the CPE inhibition was 9.11% (inactive).

`COc1cccc(-c2c(-c3cc(OC)cc(OC)c3)n(C)c3ccc(-c4cccc5[nH]ccc45)cc23)c1`: the CPE inhibition was 4.01% (inactive).

For the molecule `CCN(Cc1ccccc1)c1ccc(/C=N/NS(=O)(=O)c2ccc(C)c([N+](=O)[O-])c2)cc1`, the CPE inhibition is 0.46% (inactive).

For `COc1cc(OC)cc(N(C(=O)C2COc3ccccc3O2)C(C(=O)NC2CCCCC2)c2ccc(O)cc2)c1` (stereo not drawn), the CPE inhibition is 12.5% (active).

Consider `O=Cc1ccc(OC2OCCOC2Oc2ccc(C=O)cc2)cc1` (stereo not drawn), for which the CPE inhibition was 15.4% (active).

For the molecule `CC(C)CNC(=S)N1CCN(C(c2ccccc2)c2ccccc2)CC1`, the CPE inhibition is 27.6% (active).

For the molecule `O=C(C[n+]1cc(-c2ccc(F)cc2)n2c1CCC2)Nc1nc(-c2ccccc2)cs1`, the CPE inhibition is 0.55% (inactive).

For the molecule `COc1ccc(C(=O)n2cc(C(=O)c3cc(C)ccc3O)cn2)cc1`, the CPE inhibition result was “inactive”.

Consider `COCCNC(=O)CCCC(=O)NCCOC`, for which the CPE inhibition entry is “inactive”.

With `C[C@@H](NC(=O)c1nc[nH]c1C(=O)OCc1ccccc1)c1ccccc1`, the CPE inhibition is 0.97% (inactive).

Regarding `O=C(Nc1ccc(F)cc1)c1ccccc1Oc1ccc(C(F)(F)F)cc1[N+](=O)[O-]`, the CPE inhibition was 9.71% (inactive).

Take `CN(CC(=O)Nc1ccc(Cl)cc1)c1ccc(S(=O)(=O)N2CCCCC2)cc1[N+](=O)[O-]`: the CPE inhibition was 13% (active).

`O=C(c1cnn(C(=O)COc2ccc(Cl)cc2)c1)c1ccccc1O`: the CPE inhibition result was “inactive”.

Turning to `COc1cc(/C=C2/C(=O)NN(c3cccc(C)c3)C2=O)ccc1OC(=O)c1ccco1`, the CPE inhibition is 8.68% (inactive).

Consider `O=C(NCc1nnc(SCc2ccc(C(F)(F)F)cc2)n1-c1ccccc1)C12CC3CC(CC(C3)C1)C2`, for which the CPE inhibition was 9.12% (active).

Turning to `COc1ccc(OCC(=O)N2c3ccccc3CCc3ccccc32)cc1`, the CPE inhibition result was “inactive”.

For `COc1ccc(C2OCC3(CO2)SC(=O)NC3=O)cc1` (stereo not drawn), the CPE inhibition was 0.47% (inactive).

Take `CC1CCCCN1CC(=O)Nc1ccccc1Sc1ccccc1` (stereo not drawn): the CPE inhibition is 18.4% (active).

Turning to `CCCCCCCNC(=O)C1(CC2CC(c3cccc(Br)c3)=NO2)CCN(C(=O)Cc2ccc(F)cc2)CC1` (stereo not drawn), the CPE inhibition was 21.7% (active).

On to `CC(C(=O)NC1CCCc2ccccc21)N1CCN(c2ccc(F)cc2)CC1` (stereo not drawn), for which the CPE inhibition was 0.305% (inactive).

For the molecule `O=C(CSc1nc2ccc(Cl)cc2[nH]1)N1CCN(C(=O)c2ccco2)CC1`, the CPE inhibition is 0.04% (inactive).

In the case of `CCn1nc(C(=O)Nc2nc3ccccc3[nH]2)c2ccccc2c1=O`, the CPE inhibition is 0.06% (inactive).

`CCOC(=O)C1=C(O)/C(=C/c2ccc(OCC(=O)O)c(OCC)c2)SC1=Nc1ccc(OC)cc1`: the CPE inhibition was 0.63% (inactive).

Consider `Cc1ccc(OCCN(C)C)c([N+](=O)[O-])c1`, for which the CPE inhibition is 0.995% (inactive).

Consider `C[C@]12C(=O)N(c3ccc(F)cc3)C(=O)N1[C@H]1c3ccccc3OC[C@@H]1[C@H]2c1ccccc1`, for which the CPE inhibition is 1.73% (inactive).

For the molecule `CCN1C(=O)[C@@H]2[C@@H](c3ccc(-c4ccc(OC)cc4)cc3)N3CCC[C@@]3(C(=O)OC)[C@@H]2C1=O`, the CPE inhibition was 0.355% (inactive).

Consider `O=C(NC(=S)NCC1CCCO1)c1cccs1` (stereo not drawn), for which the CPE inhibition entry was “inactive”.

As to `Cc1ccc(-c2nc3ccccc3c(=O)n2NC(=O)COc2ccccc2)cc1`, the CPE inhibition is 0.37% (inactive).

`O=C(CSc1nc2ccccc2s1)NC1CCCc2ccccc21` (stereo not drawn): the CPE inhibition is 0.775% (inactive).

With `COc1ccc2c(c1)C(=O)N1[C@H]3c4cc(C)ccc4OC[C@@H]3[C@H](c3ccccc3)[C@]1(C)C(=O)N2`, the CPE inhibition is 14.5% (active).

Turning to `C=CCNC(=O)c1onc(CSc2ccccc2)c1C(=O)NCC=C`, the CPE inhibition is 0.535% (inactive).

For the molecule `Cc1c(Cl)cccc1NC(=S)NCc1cccn1C`, the CPE inhibition is 0.255% (inactive).

With `COC(=O)c1ccc(CSc2nnc(CS(=O)Cc3ccc(Br)cc3)n2-c2ccccc2)cc1` (stereo not drawn), the CPE inhibition is 9.53% (inactive).

In the case of `O=C(O)c1ccc(NC(CSCc2ccccc2F)C(=O)O)c([N+](=O)[O-])c1` (stereo not drawn), the CPE inhibition entry is “inactive”.

With `Cn1c(SCC(=O)N2c3ccccc3CCc3ccccc32)nnc1-c1cc2ccccc2cc1O`, the CPE inhibition is 11.1% (active).

On to `Cc1cccc(NC(=S)N(Cc2cccs2)Cc2cc3cc(C)cc(C)c3[nH]c2=O)c1`, for which the CPE inhibition was 3.13% (inactive).

`Cc1ccc(C=Nc2ccccc2C(=O)Nc2ccccc2)cc1`: the CPE inhibition was 0.36% (inactive).

Turning to `Cc1ccc(S(=O)(=O)c2nnn3c2nc(Nc2cccc(C)c2)c2ccccc23)cc1`, the CPE inhibition result was “inactive”.

`S=C(NCc1ccncc1)Nc1ccc(Cl)cc1`: the CPE inhibition was 0.775% (inactive).

On to `COc1ccc(NS(=O)(=O)c2ccc(C)c(NC(=O)NC3CCCCC3)c2)cc1`, for which the CPE inhibition was 7.27% (active).

Turning to `O=C(Nc1cccc(-c2nc3ccccc3s2)c1)C1=COCCO1`, the CPE inhibition result is “inactive”.

`CCO[C@H]1OC(C(N)=O)=C[C@@H](C(C)(C)C)[C@@H]1CCCO`: the CPE inhibition entry is “inactive”.

As for `N#Cc1ccc(NC(=O)COC(=O)CCNS(=O)(=O)c2ccccc2)cc1`, the CPE inhibition entry is “inactive”.

With `S=C(NCCc1ccccc1)NC1CC1`, the CPE inhibition entry was “inactive”.

Consider `O=C1CN(C(=O)CSc2nnc(Nc3ccccc3)s2)c2ccccc2N1`, for which the CPE inhibition result is “inactive”.

`CC(NC(=O)/C=C/c1cnc2ccccc2n1)C12CC3CC(CC(C3)C1)C2` (stereo not drawn): the CPE inhibition is 12.8% (active).

As for `CC(C)c1ccc(NCCC(=O)c2ccc(Br)cc2)cc1`, the CPE inhibition result was “inactive”.

With `O=C(CCl)N(c1ccccc1)C1CCS(=O)(=O)C1` (stereo not drawn), the CPE inhibition result is “inactive”.

`O=C(Nc1nc2c(s1)CCCC2)c1cc(-c2ccccc2)nc2ccccc12`: the CPE inhibition was 5.19% (inactive).

`O=C(COc1ccc(Br)cc1Cl)NC1CCCCC1`: the CPE inhibition is 0.99% (inactive).

`CCC(=O)N/N=C(\C)CC(=O)Nc1ccc(Cl)cc1`: the CPE inhibition was 0.01% (inactive).

In the case of `COc1ccccc1N(CC(=O)N/N=C/c1c(O)ccc2ccccc12)S(C)(=O)=O`, the CPE inhibition was 0.02% (inactive).

For `CCc1ccc(OC(C)c2nnc(SCC(=O)Nc3ncccc3C)n2C)cc1` (stereo not drawn), the CPE inhibition is 0.355% (inactive).

(Values after PubChem BioAssay AID540333 (Southern Research Specialized Biocontainment Screening …, 2011).)
